# Source: PubChem
# Tau fibril ThT: qHTS for Inhibitors of Tau Fibril Formation, Thioflavin T Binding; Microtubule-associated protein tau (Homo sapiens), P10636; recombinant tau K18 P301L, heparin-induced fibrillization, ThT fluorescence; Potency, µM (series often up to 57.4 µM), without a hit: top-dose activity, negative = inhibition, hits mostly inhibitors; 270,000 compounds, 2.1% hits; AID 1460, 2008; note: nearly all actives have a fitted effect of over 55% in size
# Target sequence (P10636 561-689 P618L limits assumed): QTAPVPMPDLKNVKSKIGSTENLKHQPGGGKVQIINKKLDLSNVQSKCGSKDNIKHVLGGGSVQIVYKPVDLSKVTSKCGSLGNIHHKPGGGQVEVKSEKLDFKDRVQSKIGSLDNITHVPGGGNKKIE
#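 Aggregation was driven by heparin (20 uM final) acting on recombinant tau […] bearing P301L in 100 mM sodium acetate pH 7; fibrils were detected with Thioflavin T.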
# ALDH1A1 block: qHTS Assay for Inhibitors of Aldehyde Dehydrogenase 1 (ALDH1A1). 220,000 compounds, 7.3% hits. Purified ALDH1A1, NADH fluorescence, propionaldehyde substrate. Potency, µM (doses to about 75.3 µM), inactives show at the top dose activity, negative = inhibition, hits mostly inhibitors. AID 1030, 2008. Aldehyde dehydrogenase 1A1 (Homo sapiens), P00352; active = well fitted inhibition curve with a large enough effect, not every such curve was filed as active; inconclusive = small, poorly fitted or top-dose-only effect, or another doubt; inactive = no such curve, though single readings can be large or run the other way;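 note: plate controls were no enzyme wells and a reference inhibitor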
# Tau fluor cs: Counterscreen qHTS for Inhibitors of Tau Fibril Formation, Fluorescence Polarization; Potency, µM (titrated, usually from 57.7 µM), for the others: at the highest dose activity change, negative = decrease; AID 1463, 2008; tau K18 P301L Alexa594 fluorescence, heparin fibrillization; 280,000 compounds, 0.93% hits; note: nearly all actives have a fitted effect of over 55% in size
#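 Human tau K18 P301L (15 uM unlabeled, 0.24 uM Alexa 594-labeled) in 100 mM sodium acetate pH 7 with 20 uM heparin, 6 hr at 37 C. ThT 30 uM added, 1 hr ambient; Alexa 594 FP and total fluorescence read at 555/632 nm.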
# NPSR antag: qHTS Assay for Antagonists of the Neuropeptide S Receptor: cAMP Signal Transduction; CHO-NPSR cells, cAMP TR-FRET, antagonist mode; Potency, µM (titrated, usually from 38.3 µM), for the others: at the highest dose activity change, negative = inhibition, most hits filed as inhibitors; 220,000 compounds, 1% hits; note: nearly all actives have a fitted effect of over 50% in size
# Tau FP inhib: qHTS for Inhibitors of Tau Fibril Formation, Fluorescence Polarization; Microtubule-associated protein tau (Homo sapiens), P10636; K18 P301L tau heparin fibrillization, Alexa594 FP, 6 h; Potency, µM (top dose mostly 57.7 µM), inactives show at the top dose activity, negative = inhibition, most hits filed as inhibitors; 280,000 compounds, 0.39% hits; AID 1468, 2008; note: nearly all actives have a fitted effect of over 55% in size
#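 Human tau K18 […] P301L fragment, 15 uM unlabeled plus 0.24 uM Alexa 594-labeled tau (final), with compound and 20 uM heparin in 100 mM sodium acetate pH 7; 6 hr at 37 C, then Alexa 594 FP read.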
# HPGD inh: qHTS Assay for Inhibitors of HPGD (15-Hydroxyprostaglandin Dehydrogenase); 15-hydroxyprostaglandin dehydrogenase [NAD(+)] (Homo sapiens), P15428; purified HPGD, NADH fluorescence kinetic, PGE2 substrate; Potency, µM, without a hit: top-dose activity change, negative = inhibition, actives largely listed as inhibitors; 150,000 compounds, 4.3% hits; AID 894, 2007; active = well fitted inhibition curve with a large enough effect, not every such curve was filed as active; inconclusive = small, poorly fitted or top-dose-only effect, or another doubt; inactive = no such curve, though single readings can be large or run the other way
# Target sequence (P15428 whole entry, looked up): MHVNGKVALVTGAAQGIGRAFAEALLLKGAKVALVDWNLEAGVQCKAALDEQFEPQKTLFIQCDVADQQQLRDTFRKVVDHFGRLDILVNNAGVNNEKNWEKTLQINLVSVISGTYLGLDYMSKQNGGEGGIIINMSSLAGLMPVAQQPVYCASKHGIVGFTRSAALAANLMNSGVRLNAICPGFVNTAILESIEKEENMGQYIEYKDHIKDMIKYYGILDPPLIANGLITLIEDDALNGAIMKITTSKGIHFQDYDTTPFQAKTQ
#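 NADH formation kinetics: reaction with 30 uM PGE2 and 1 mM NAD+ (final), 20 nM enzyme, Tris-HCl pH 8 with Tween 20, after 15 min compound preincubation at room temperature. Fluorescence change, last versus first of five reads.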
# Active calls of the source: *; u = inconclusive; x = no result given; [ ] = dose if it differs, or a comment. Only some compounds are listed: those with a hit (about 9.5% of all), similar ones and a draw of the others. Unless noted, calls come from the whole dose curve; as a rule, active = well fitted curve in the direction sought with a large enough effect; inconclusive = small, poorly fitted or top-dose-only effect, or another doubt; inactive = no such curve, though single readings can be large; an effect the other way counts as inactive or inconclusive. Unless noted, % is set by controls: 0 for no effect and ±100 for the full control effect; potency is the fitted concentration of half-maximal effect.
SMILES,Tau fibril ThT,ALDH1A1 block,Tau fluor cs,NPSR antag,Tau FP inhib,HPGD inh
O=C1NCCN(Cc2ccc(Cl)c(F)c2)C1CC(=O)N1CCCCO1 (stereo not drawn),-12%,25µM*,5%,-17%,1%,x
CC(C)(C)c1ccc(OCC(=O)NCC2(N3CCOCC3)CCCCC2)cc1,-12%,x,-8%,x,5%,x
COc1cccc(Nc2sc(C(=O)c3ccc(F)cc3)c(N)c2C(=O)NCc2ccc(Cl)cc2)c1,20µM*,x,u,x,u,x
CNc1ccc(Br)cc(C(=O)/C=C/c2ccc(Cl)cc2Cl)c1=O,10µM*,u,u,u,u,x
COc1ccc(NC(=S)N(CCc2c(C)[nH]c3ccccc23)Cc2ccco2)cc1,u,u,14µM*[quencher],-22%,12%,-14%
O=C(NCC1CCCO1)C(c1cccs1)N(Cc1ccccc1Cl)C(=O)c1ccc(-c2ccccc2)[nH]1 (stereo not drawn),-11%,-12%,-9%,-54%,-1%,-21%
O=C(Nc1ncc2c(n1)CC(c1ccccc1)CC2=O)c1ccco1 (stereo not drawn),10%,u,7%,-5%[46.1 µM],1%,-13%
S=c1[nH]nc(-c2ccc3ccccc3n2)n1-c1ccccc1,-9%,u,-10%,-7%,3%,28µM*
Cc1[nH]nc2c1C(c1ccoc1)C(C#N)=C(N)O2 (stereo not drawn),u,-2%,-8%,12%[46.1 µM],-8%,0%
CCC(C)N=C1CC(C)(C)CC(=O)/C1=C(/O)Cc1ccccc1 (stereo not drawn),-5%,u,2%,-17%,10%,-3%
COC(=O)c1cc2c(C)c(C)c3ccccn3c-2c1C(=O)OC,u,1%,-17%,-20%[46.1 µM],1%,-6%
N#Cc1c(N)oc(-c2ccccc2)c1-c1ccccc1,-20%,u,-12%,2%[7.67 µM],-1%,-19%
CC1=C(C(=O)N2CCOCC2)C(c2ccc(O)cc2)NC(=S)N1 (stereo not drawn),-7%,u,-4%,14%,0%,-14%
CCOc1ccc(NC(=O)C2CC(=O)OC2c2ccccc2)cc1 (stereo not drawn),2%,25µM*,7%,-10%,-1%,x
O=C(NNC(=S)Nc1ccc(Cl)cc1Cl)c1ccncc1,5%,3.2µM*,-2%,5%,6%,u
Cn1cccc1/C=C1\SC(=Nc2cccc(O)c2)NC1=O,7.1µM*,x,u,29%,11%,x
COc1ccc(OC)c(NC(=O)C(=O)NNC(=O)c2cccs2)c1,u,u,-11%,5%[46.1 µM],u,-22%
CCOC(=O)c1c(Oc2ccc(C(=O)OC)cc2)nnc(-c2ccccc2)c1-c1ccccc1,-10%,x,-18%,x,-7%,x
NC(=O)c1c(NC(=O)c2ccncc2)sc2c1CCCC2,u,u,-4%,8%,7%,x
Cc1ccc(S(=O)(=O)NCC(=O)N/N=C/c2ccc(Cl)cc2Cl)cc1,-7%,7.1µM*,-29%,-30%,-6%,-4%
O=C(/C=C/c1ccc(Br)o1)NCc1ccccc1,-14%,6.3µM*,-6%,-12%,-9%,x
COc1ccc(C(=O)CCC(=O)Nc2ccc(C)c(Cl)c2)cc1,-18%,x,-29%,x,u,x
CCCc1c(C(=O)Nc2ccc(N3CCOCC3)cc2)cnn1-c1ccccc1,u,3.2µM*,u,25%,u,x
Cc1cc(C)c(S(=O)(=O)NCCS(=O)(=O)N2CCN(c3ccccc3)CC2)c(C)c1,-7%,x,-28%,x,3%,x
CN1/C(=C\P(=O)(N(C)C)N(C)C)C(C)(C)c2ccccc21,32µM*,-4%,u,-4%[46.1 µM],u,-13%
